Compound activity as filed in PubChem.
FH mod: Identification of activators of human fumarate hydratase by quantitative high-throughput screening | Fumarate hydratase, mitochondrial (Homo sapiens), P07954 | FH coupled MDH/diaphorase resazurin fluorescence, 15 min | Potency, µM (doses to about 79.9 µM), inactives show at the highest dose activity change, negative = inhibition, usual class: inhibitors | 0.22% of 54,000 active; also: % is scaled to controls: 0 for no effect and ±100 for the full control effect; the screen sought activators but most active calls are inhibition curves; nearly all actives have a fitted effect of over 45% in size
Target sequence (P07954 whole entry, looked up): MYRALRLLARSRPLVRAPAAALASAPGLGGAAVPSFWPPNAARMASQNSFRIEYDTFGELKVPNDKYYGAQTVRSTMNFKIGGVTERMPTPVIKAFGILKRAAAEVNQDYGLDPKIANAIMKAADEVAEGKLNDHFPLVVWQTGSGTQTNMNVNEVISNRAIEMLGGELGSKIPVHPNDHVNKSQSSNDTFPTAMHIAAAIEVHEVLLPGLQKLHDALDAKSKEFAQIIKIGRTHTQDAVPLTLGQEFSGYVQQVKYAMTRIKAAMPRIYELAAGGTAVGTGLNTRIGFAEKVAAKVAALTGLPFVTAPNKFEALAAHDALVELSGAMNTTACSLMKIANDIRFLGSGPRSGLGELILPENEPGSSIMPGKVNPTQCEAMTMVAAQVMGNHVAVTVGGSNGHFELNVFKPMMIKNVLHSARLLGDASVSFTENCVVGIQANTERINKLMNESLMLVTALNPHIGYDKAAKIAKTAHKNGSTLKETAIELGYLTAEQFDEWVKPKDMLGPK
GALC G270D act: galactocerebrosidase G270D activity enhancement, cell-based. P54803. 145M-Twi-hGALC-G270D cells (Twitcher mouse brain line with human GALC G270D), HMU-beta-Gal fluorescence, 48 h. Potency, µM (series often up to 57.5 µM), actives largely listed as activators. 0.1% of 45,000 active; also: 0% is about no effect; nearly all actives have a fitted effect of over 65% in size
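Live 145M-Twi cells (Twitcher mouse brain-derived, GALC-null) stably expressing human GALC-G270D, with a wild-type GALC line, were compound-treated. Residual GALC activity was then read as fluorescence from 0.1 mM final HMU-β-gal at pH 5.2; higher signal means activation.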
HTT promoter inh: HTT promoter inhibition; HEK293 HTT promoter firefly luciferase reporter, 24 h; Potency, µM (series often up to 57.5 µM), for the others: at the highest dose activity change, negative = inhibition, actives largely listed as inhibitors; 0.93% of 48,000 active; AID 1508623; also: nearly all actives have a fitted effect of over 50% in size
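HEK293 Fluc reporter, 2,500 cells/well, 24 h pre-culture; cpds up to 57.5 uM final, 24 h 37 degrees C; Dual-Glo, 10 min RT; normalized vehicle = 0%, zero RLU = -100%.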
HTT-AS act: activators of huntingtin-antisense promoter activity. HEK293 HTT-AS promoter firefly luciferase reporter, 24 h; response scale: percent change from vehicle, -100% = no light. Potency, µM (top dose mostly 57.5 µM), inactives show at the highest dose activity change, positive = activation, hits mostly activators. 0.24% of 48,000 active. AID 1508624; also: nearly all actives have a fitted effect of over 55% in size
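Firefly luciferase readout (Dual-Glo, 10 min RT) after 24 h, 37 °C compound exposure (final up to 57.5 uM) of HEK293 reporter cells cultured 24 h beforehand; PTC124 at 50 uM final as control inhibitor; activity scaled vehicle 0%, zero RLU -100%.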
The depositor's hits bear a star; i = inactive; ? = inconclusive; nt = not tested or not shown; [ ] = remark or other dose. Only some compounds are listed: those with a hit (about 1.3% of all), similar ones and a draw of the others. Calls follow the shape of the dose curve; as a rule, active = well fitted curve in the direction sought with a large enough effect; inconclusive = small, poorly fitted or top-dose-only effect, or another doubt; inactive = no such curve, though single readings can be large; an effect the other way counts as inactive or inconclusive. Potency is read from the fitted curve at half-maximal effect.

SMILES | FH mod | GALC G270D act | HTT promoter inh | HTT-AS act
Cc1c(Cl)cccc1NC(=O)Cn1cc2c(n1)CCCC2 | 2% | i | -21% | -18%
Cc1ccc(COc2cccc3cc(-c4noc(-c5ccc(C)cc5)n4)c(=O)oc23)cc1 | -19% | i | -1% | 0%
COc1ccc(CN(C(=O)c2cc3ccccc3oc2=O)C2CCS(=O)(=O)C2)cc1OC (configuration not stated) | 4% | i | 48% | 11µM*
O=C(Nc1onc2c1CCCC2)c1ccc(Cl)cc1 | -16% | i | 62% | ?
COc1ccc(C2=C(C)C(=O)N(Cc3ccc(C(=O)Nc4ccc(F)cc4C)cc3)S2(=O)=O)cc1 | 2% | i | 10µM* | -49%
Cc1oc(-c2ccc(C(=O)NCc3ccccc3Cl)cc2)nc1CN1CCc2ccccc21 | -13% | i | 14µM* | -34%
CC(C)c1ccc(NC(=O)c2cc(S(=O)(=O)NC3CCCCC3)ccc2F)cc1 | ? | i | ? | -22%
COc1cccc(N2CCN(C(=O)c3ccc4nc(N5CCC(C)CC5)sc4c3)CC2)c1 | -20% | i | ? | -64%
COCCCn1c(=N)c(C(=O)NC2CCCC2)cc2c(=O)n3cc(C)ccc3nc21 | 1% | i | 0% | -5%
Cc1nc2nc(SCC(=O)NC3CCCCC3)nn2c(C)c1Cc1ccccc1Cl | -17% | i | -11% | -20%
Cc1ccc(Nc2c(-c3ccc(N(C)C)cc3)nc3ccccn23)cc1 | ? | i | 72% | 2µM*
CCCCNC(=O)CSc1nc2cc3c(cc2c(=O)n1CCCCCC(=O)NCCc1ccc(OC)c(OC)c1)OCO3 | -1% | i | -8% | -4%
O=S(=O)(c1ccccc1)n1nc(-c2ccco2)nc1NCc1ccccc1 | -14% | i | 37% | 13µM*
CCOc1ccccc1CNC(=O)c1cnc2sc(N3CCCC3)nn2c1=O | -1% | i | -12% | -21%
CC(=O)O[C@@H](C[C@@H]1C=C(C)C(=O)O1)[C@H](C)[C@H]1CCC2[C@@]3(C)CC[C@H](O[C@@H]4O[C@H](CO)[C@@H](O)[C@H](O)[C@H]4O[C@@H]4O[C@@H](C)[C@H](O)[C@@H](O)[C@H]4O)C(C)(C)C3CC[C@@]2(C)[C@@]12COC(=O)C2 (some centres not stated) | 0%[20.6 µM] | nt | nt | nt
Cc1ccc(Cl)cc1N1CCN(C(=O)c2ccc3nc(N4CCC(C)CC4)sc3c2)CC1 | -16% | i | 3.5µM* | -79%
COc1ccccc1N1CCN(S(=O)(=O)c2cc(C(=O)Nc3ccc(Oc4ccccc4)cc3)ccc2F)CC1 | -22% | i | 1.4µM* | -42%
CCCCNC(=O)c1ccc2c(c1)NC(=O)C(CS(=O)(=O)Cc1ccc(F)cc1Cl)N2 (configuration not stated) | 3% | i | -17% | -20%
CC(C)c1ccc(NC(=O)c2ccc(F)c(S(=O)(=O)N3CCc4ccccc4C3)c2)cc1 | -18% | i | 11µM* | -25%
CCOc1ccc(NC(=O)c2ccc(F)c(S(=O)(=O)N(CC)Cc3ccccc3)c2)cc1 | -25% | i | 2µM* | -40%
CC(=O)n1nc(-c2cccnc2)nc1NCc1ccc(F)cc1 | 1% | i | -18% | 8%
COC(=O)c1ccc(CN(Cc2ccc(OC)c(OC)c2)S(=O)(=O)c2cc(C(=O)Nc3cccc(C)c3)ccc2F)cc1 | -13% | i | -20% | -3%
CCOc1ccccc1CN1CCc2nc(N3CCN(c4ccccc4F)CC3)ncc2C1 | -5% | i | 14µM* | -51%
CCCCOC(=O)c1ccc(Nc2nnc(-n3nc(C)cc3C)c3ccccc23)cc1 | ? | i | -23% | -23%
CCN1CCN(c2ccc(NS(=O)(=O)c3c(C)nc4sccn4c3=O)cc2Cl)CC1 | -4% | i | 16µM* | -45%
SMILES | FH mod | GALC G270D act | HTT promoter inh | HTT-AS act
Cc1ccc(C)c(N2CCN(C(=O)C3CCN(C(=O)c4cc5sccc5n4C)CC3)CC2)c1 | -21% | i | ? | -43%
COc1cc(/C=C(\C#N)c2nc3ccccc3n2C)cc(OC)c1OC | ? | i | 42% | ?
COc1ccc(/C=C(\C#N)c2nc3ccccc3n2C)c(OC)c1 | ? | i | 66% | 3.5µM*
CC(C)n1c(=N)c(C(=O)NCc2ccccc2)cc2c(=O)n3ccccc3nc21 | -19% | i | -5% | -20%
COc1ccc(-n2c(-c3ccco3)nc3c(cnn3-c3ccc(Cl)cc3)c2=O)cc1 | -22% | i | 35µM* | -53%
Cc1nc(C)c(-c2ccc(SCC(=O)Nc3ccc(Cl)c(Cl)c3)nn2)s1 | -7% | i | 18µM* | -32%
COc1ccc(N2CCN(C(=O)c3ccc4nc(N5CCC(C)CC5)sc4c3)CC2)cc1 | -6% | i | 2.2µM* | -72%
Clc1cccc(N2CCN(c3ncnc4c3nc3n4CCCC3)CC2)c1 | -25% | i | -28% | ?
CCc1ccc(/C=C2/SC(=S)NC2=O)cc1 | 16µM* | nt | nt | nt
Cc1cc(NCc2ccc(Cl)cc2)n2cnnc2n1 | 16% | i | 25µM* | -70%
COc1ccccc1CNC(=O)c1ccc(-c2nc(CN3CCc4ccccc43)c(C)o2)cc1 | -30% | i | 18µM* | -37%
CCc1cccc(NC(=O)Nc2ccc3c(c2)N(C)C(=O)c2ccccc2S3)c1 | 2% | i | 32µM* | -38%
CCc1ccc(NCc2cc3cc4c(cc3n(CC(=O)Nc3ccc(OC)cc3)c2=O)OCO4)cc1 | -8% | i | -20% | 5%
COC(=O)c1ccc(NC(=O)CCc2c(C)nn(-c3ccc(N4CCOCC4)nn3)c2C)cc1 | 5% | i | -5% | 8%
CCCCOc1ccc(C(=O)Nc2ccc3c(c2)N(C(C)=O)CCC3)cc1 | -7% | i | 4.5µM* | -88%
Nc1c(S(=O)(=O)O)cc(Nc2ccc(Nc3nc(Cl)nc(Nc4ccc(S(=O)(=O)O)cc4)n3)c(S(=O)(=O)O)c2)c2c1C(=O)c1ccccc1C2=O | 5µM* | nt | nt | nt
CCOc1ccc(-c2nnc(SCC(=O)Nc3cccc(OC)c3)nc2-c2ccc(OCC)cc2)cc1 | -29% | i | -13% | -13%
CCOc1ccc(CNS(=O)(=O)c2ccc(-c3coc(C)n3)cc2)cc1OC | -6% | i | 25µM* | -37%
COc1cc(F)ccc1-c1ncnc(Nc2cccc(CS(C)(=N)=O)c2)n1 (configuration not stated) | 15% | nt | nt | nt
CCCn1c2ccccc2c2cnn(CC(=O)NCCc3ccc(OCC)c(OCC)c3)c(=O)c21 | -9% | i | ? | -27%
CN(C)c1ccc(CNc2nc(-c3ccco3)nn2S(=O)(=O)c2ccc(Cl)cc2)cc1 | -21% | i | 38% | ?
Cc1cccc(N2CCN(S(=O)(=O)c3cc(C(=O)Nc4ccc(Oc5ccccc5)cc4)ccc3F)CC2C)c1 (configuration not stated) | 1% | i | 1µM* | -46%
Cc1ccc(C)c(Nc2nc3nonc3nc2Nc2cccc(C)c2C)c1 | ? | i | ? | -88%
